Each structure is given as a SMILES string. Results filed as inconclusive are left out. Entries that show only a call come without a potency. The source made the active and inactive calls. Calls come from the whole dose curve; as a rule, active = well fitted activation curve with a large enough effect in the signal ratio in the repeat runs (not every such curve was filed as active); inconclusive = weak or mixed curves, or effect the other way; inactive = flat fitted curve, though single readings scatter; the % refers to the signal ratio.

This assay can be described thus: qHTS assay to identify small molecule agonists of the endoplasmic reticulum stress response signaling pathway (AID 1159516). Particulars: ESRE-bla HeLa, ER stress beta-lactamase reporter, 5 h; series mostly up to 61 µM. The text has this:
National Center for Advancing Translational Sciences [NCATS]
NIH Chemical Genomics Center [NCGC]
U.S. Environmental Protection Agency [EPA]
National Institutes of Environmental Health Sciences [NIEHS]
National Toxicology Program [NTP]
U.S. Food and Drug Administration [FDA]
Endoplasmic Reticulum (ER) plays an important role in cellular signaling, protein folding/maturation, stress response, lipid biosynthesis, calcium storage and release etc. Under stress conditions, proteins in ER misfold or unfold, and leading to the expression of ER stress responsive genes. ER stress has been associated with a variety of pathophysiological conditions such as cancer, inflammation, neurodegenerative diseases, diabetes, ischemic heart disease etc. To identify the compounds that induce ER stress response, an ER stress reporter cell line, CellSensor ESRE-bla HeLa (Life Technologies, Carlsbad, CA) containing a beta-lactamase reporter gene under control of the Endoplasmic reticulum Stress Response Element (ESRE) was used to screen Tox21 10K compound library.
Tox21 Assay Protocol Summary:
ESRE-bla HeLa cells were dispensed at 1,500 cells/6 uL of assay medium per well into black wall/clear-bottom 1536-well plates using a Multidrop Combi (ThermoFisher Scientific, Waltham, MA) dispenser. After the assay plates were incubated at 37 C and 5% CO2 for an overnight, 23 nL of compounds dissolved in DMSO, positive controls or DMSO only was transferred to the assay plate by a Pintool station (Kalypsys, San Diego, CA). The assay plates were incubated at 37 C and 5% CO2 for 5 hr. One uL of LiveBLAzer B/G FRET substrate (Life Technologies) was added using a Flying Reagent Dispenser (Aurora Discovery, San Diego, CA) and the plates were incubated at room temperature for 2 hr. Fluorescence intensity (405 nm excitation, 460 nm and 530 nm emissions) was measured using an Envision plate reader (PerkinElmer, Shelton, CT).
In general terms: qHTS replaces the single test concentration by a dilution series.
With `CCCCCCCCCCCCCO`, the Potency result was “inactive”.

In the case of `CNC[C@H](O)c1ccc(O)c(O)c1`, the Potency result is “inactive”.

In the case of `Oc1ccc(C(c2ccc(O)cc2)C(Cl)(Cl)Cl)cc1`, the Potency result was “inactive”.

Consider `OC[C@@H](O)[C@@H](O[C@@H]1O[C@H](CO)[C@H](O)[C@H](O)[C@H]1O)[C@H](O)[C@@H](O)CO`, for which the Potency result was “inactive”.

Turning to `O=C(O)c1cc(=O)[nH]c(=O)[nH]1`, the Potency entry was “inactive”.

`Cc1ccc2c(c1)C(=O)OC2=O`: the Potency result is “inactive”.

On to `C=C1C[C@H]2[C@@H]3C=C(C)C4=CC(=O)CC[C@]4(C)[C@H]3CC[C@]2(C)[C@@]1(OC(C)=O)C(C)=O`, for which the Potency entry was “inactive”.

As to `Nc1cc([N+](=O)[O-])ccc1C(=O)O`, the Potency result is “inactive”.

For the molecule `C=C[C@@]1(C)CC(=O)[C@]2(O)[C@@]3(C)[C@@H](O)CCC(C)(C)[C@@H]3[C@H](O)[C@H](OC(C)=O)[C@@]2(C)O1`, the Potency entry was “inactive”.

Take `O=[Se](O)O`: the Potency result was “inactive”.

For `Cc1ccc(C(C)(C)C)c(O)c1`, the Potency result is “inactive”.

As to `CC1=CC(C)(C)Nc2ccccc21`, the Potency result is “inactive”.

Regarding `CN(C)/N=N/c1nc[nH]c1C(N)=O`, the Potency entry was “inactive”.

Take `Nc1cc(Cl)c(N)c(Cl)c1`: the Potency result is “inactive”.

In the case of `Cc1ccc(S(=O)(=O)O)cc1C`, the Potency entry was “inactive”.

Consider `NCCS(=O)(=O)O`, for which the Potency entry was “inactive”.

For the molecule `Cc1ccc(C(C)(C)C)cc1`, the Potency result was “inactive”.

In the case of `Brc1nc2ccccc2s1`, the Potency entry is “inactive”.

For the molecule `C[N+](C)(C)CCO`, the Potency entry is “inactive”.

In the case of `CC(=O)O[C@]1(C(C)=O)CC[C@H]2[C@@H]3C=C(Cl)C4=CC(=O)CC[C@]4(C)[C@H]3CC[C@@]21C`, the Potency result was “inactive”.

As for `Cc1ccc(N)c([N+](=O)[O-])c1`, the Potency entry is “inactive”.

Turning to `C1COCCN1`, the Potency entry was “inactive”.

Take `Cc1ccc([N+](=O)[O-])c(C)c1`: the Potency entry was “inactive”.

In the case of `O=C(O)CCCCCCCCCCCC(=O)O`, the Potency result was “inactive”.

Regarding `CCCN1C=CN(C)C1`, the Potency entry was “inactive”.

For the molecule `CCC/C=C/C=O`, the Potency result is “inactive”.

With `O=C1OC2(c3ccccc31)c1cc(I)c(O)c(I)c1Oc1c2cc(I)c(O)c1I`, the Potency result was “inactive”.

Turning to `COc1ccc(C(=O)c2ccccc2O)c(O)c1`, the Potency result was “inactive”.

As to `CCCCCCCCCCCCO`, the Potency result is “inactive”.

For `CC(C)(C)c1cccc(C(C)(C)C)c1O`, the Potency entry was “inactive”.

For the molecule `CC(C)(Oc1ccc(Cl)cc1)C(=O)O`, the Potency entry was “inactive”.

As for `CCC(Cc1c(I)cc(I)c(N)c1I)C(=O)O` (stereo not given), the Potency result was “inactive”.

As to `Nc1ccc(O)c(N)c1`, the Potency result is “inactive”.

Take `O=C(O)c1ccc(O)cc1`: the Potency result is “inactive”.

Regarding `CCOC(=O)C(C)Oc1ccc(Oc2cnc3cc(Cl)ccc3n2)cc1` (stereo not given), the Potency entry is “inactive”.

`CCCCCCOCCOCCO`: the Potency entry is “inactive”.

In the case of `Cc1ccc(C)c(O)c1`, the Potency entry is “inactive”.

As for `NCCN`, the Potency result was “inactive”.

On to `CC/C(=C(/CC)c1ccc(O)cc1)c1ccc(O)cc1`, for which the Potency entry is “inactive”.

Regarding `NC[C@H](O)c1ccc(O)c(O)c1`, the Potency entry is “inactive”.

The record behind these values is PubChem BioAssay (Tox21).
